Experimental data as given in PubChem BioAssay (NCI).
Compounds without any hit were thinned out: in the full panel of roughly 83,000, 20% have a hit.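 Cell lines were cultured in 96-well plates, exposed to a single compound concentration, and assessed for percent growth 48 hours later.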 Active and inactive are the calls of the source. How the source made its calls: active means growth percent below 10; inactive means the rest.

Legend:
Experiment in all cases: NCI-60 one-dose screen, 48 h (100 = growth as untreated, 0 = no growth, -100 = all killed)
Conditions in all cases: 10 µM unless noted
[1] = tested on: SR leukemia
[2] = tested on: RPMI-8226 leukemia
[3] = tested on: OVCAR-8 ovarian
[4] = tested on: OVCAR-5 ovarian
[5] = tested on: OVCAR-4 ovarian
[6] = tested on: SK-OV-3 ovarian
[7] = tested on: IGROV1 ovarian
[8] = tested on: OVCAR-3 ovarian
[9] = tested on: HS 578T breast
[10] = tested on: NCI/ADR-RES ovarian
[11] = tested on: T-47D breast
[12] = tested on: MDA-MB-435 melanoma
[13] = tested on: SW-620 colon
[14] = tested on: MCF7 breast
[15] = tested on: HCT-116 colon
[16] = tested on: HCC-2998 colon
[17] = tested on: KM12 colon
[18] = tested on: BT-549 breast

Measured: growth

c1ccc(Cn2cc3c(c2)-c2nc(Nc4ccccc4)ncc2CC3)cc1
inactive: [1] 114% [100 µM] | [2] 88.2% [100 µM] | [3] 67.5% [100 µM] | [4] 82.8% [100 µM] | [5] 63.3% [100 µM] | [6] 63.1% [100 µM] | [7] 62.9% [100 µM] | [8] 85.9% [100 µM] | [9] 68.9% [100 µM] | [10] 83.9% [100 µM] | [11] 74.3% [100 µM] | [12] 96% [100 µM] | [13] 92% [100 µM] | [14] 70.5% [100 µM] | [15] 80.6% [100 µM] | [16] 99.9% [100 µM] | [17] 87% [100 µM]

COc1ccc(C(=O)/C=C/c2ccc(Cl)cc2)cc1S(N)(=O)=O
inactive: [3] 11.5% | [4] 78.8% | [5] 102% | [6] 83.1% | [7] 16.6% | [8] 61.9% | [9] 91.5% | [10] 74.9% | [11] 69.9% | [12] 86.2% | [13] 13.2% | [14] 18% | [16] 100% | [17] 28.2%
active: [1] -10.3% | [2] -31.7% | [15] -78.3%

C=C(C)[C@@H]1CC[C@]2(COCCCNCCCN)CC[C@]3(C)[C@H](CC[C@@H]4[C@@]5(C)CC[C@H](OCCCN)C(C)(C)[C@@H]5CC[C@]43C)[C@@H]12
inactive: [6] 102% | [8] 47.8% | [9] 87.4% | [18] 99.6%
active: [1] -49.2% | [2] -51.7% | [3] -66.3% | [4] -49% | [5] -79.4% | [10] -80.2% | [11] -65.2% | [12] -91.2% | [13] -80.8% | [14] -77.9% | [15] -82.5% | [16] -24.8% | [17] -89.8%

O=C1NC(=O)C(=Cc2cc(-c3ccc(Cl)cc3)n(-c3ccccc3)n2)C(=O)N1
inactive: [1] 93.7% | [2] 92.1% | [3] 101% | [4] 91.5% | [5] 103% | [6] 105% | [8] 111% | [9] 95.5% | [10] 107% | [11] 93.6% | [18] 83.9% | [12] 94.5% | [13] 96.7% | [14] 93.2% | [15] 94% | [16] 110% | [17] 102%

CC(=O)O[C@H]1CC[C@@]2(C)C(=CC[C@@H]3[C@@H]2CC[C@]2(C)C(Cl)=C(c4nc5ccc(Cl)cn5c4NC(C)(C)C)C[C@@H]32)C1
inactive: [1] 93% | [2] 93.9% | [3] 96.9% | [4] 91.5% | [5] 90.3% | [6] 105% | [7] 87.9% | [8] 100% | [9] 85.6% | [10] 95.4% | [11] 94.4% | [12] 93.8% | [13] 98.3% | [14] 91.9% | [15] 86.6% | [16] 112% | [17] 94.5%

CN(C)CC1C(=O)O[C@H]2[C@H]1CC/C(COC(=O)NCc1ccc(Cn3c(=O)sn(CCCI)c3=O)cc1)=C\CC[C@@]1(C)O[C@@H]21 (some centres undefined)
active: [1] -28.6% | [2] -29.7% | [3] -68.2% | [5] 6.44% | [7] -81.8% | [8] -96.4% | [11] -55.5% | [13] -74.9% | [14] -55.4% | [15] -73.2%
inactive: [4] 105% | [6] 99.5% | [9] 82.5% | [10] 98.8% | [12] 20.5% | [16] 41% | [17] 105%

C#Cc1cccc(Nc2ncnc3ccc(-c4cnc(Cl)c(NS(C)(=O)=O)c4)cc23)c1
active: [1] -9.92% | [2] -31.8% | [3] 3.78% | [4] -15.5% | [5] 9.21% | [6] -25% | [7] -55.8% | [8] -72.5% | [9] -21.4% | [10] 7.96% | [11] -46.8% | [12] -55.2% | [13] 2.56% | [14] -0.512% | [15] -55% | [16] -62.5% | [17] -54.3%

CN(C)c1ccc(Cc2cc(-c3ccccc3)nn(C/C(=N/O)c3ccccc3)c2=O)cc1
inactive: [1] 46.3% | [2] 28.2% | [3] 57.2% | [4] 89.7% | [5] 55.1% | [6] 94.6% | [7] 68.5% | [8] 56.2% | [9] 83.1% | [10] 44.1% | [11] 11.8% | [12] 38% | [13] 62.1% | [14] 29.1% | [15] 46% | [16] 81.2% | [17] 31.8%

CCOC(=O)c1c(N)sc2cc(O)ccc12
inactive: [1] 93% | [2] 110% | [3] 100% | [4] 100% | [5] 108% | [6] 111% | [7] 97.1% | [8] 97.9% | [9] 99.9% | [10] 100% | [11] 85.7% | [12] 107% | [13] 117% | [14] 104% | [15] 98.5% | [16] 111% | [17] 89.1%

C=C1/C(=C\C=C2/CCC[C@]3(C)[C@@H]([C@H](C)CCCC(C)(C)O)CC[C@@H]23)C[C@@H](OC(=O)CBr)C[C@@H]1O
active: [1] -47.3% | [2] -50.7% | [7] -65.5% | [8] -20.1%
inactive: [3] 57.3% | [4] 84.1% | [5] 62.7% | [6] 108% | [9] 66.6% | [10] 81.2% | [11] 81.7% | [12] 90.4% | [13] 70.7% | [14] 34.9% | [15] 80.9% | [16] 107% | [17] 57.9%

CCCCCC(C)(O)C(C(=O)O)c1ccccc1 (centres undefined)
inactive: [1] 102% | [2] 101% | [3] 101% | [4] 96.1% | [5] 102% | [6] 101% | [7] 102% | [8] 119% | [9] 107% | [10] 112% | [11] 106% | [12] 107% | [13] 102% | [14] 98.1% | [15] 99.2% | [16] 108% | [17] 104%

CN1CCN(Cc2ccc(NC(=O)c3cc(C#Cc4cnc(N)c5ncccc45)n(C)n3)cc2C(F)(F)F)CC1
active: [1] 2.23%
inactive: [2] 69.2% | [3] 69.4% | [4] 140% | [5] 114% | [6] 111% | [8] 119% | [9] 25% | [10] 96% | [11] 101% | [18] 117% | [12] 102% | [13] 88.1% | [14] 39.7% | [15] 96.1% | [16] 128% | [17] 87.8%

C#CCOc1cccc(-c2ncnc3cc(NC(=O)CCl)ccc23)c1
inactive: [6] 51% | [9] 17% | [16] 56.6% | [17] 16.2%
active: [1] -11.5% | [2] -38.1% | [3] -5.91% | [4] -47.3% | [5] -25.6% | [8] -78.2% | [10] 1.21% | [11] -33.8% | [18] -27.8% | [12] -24.7% | [13] -58.6% | [14] 3.63% | [15] -74.1%

C/C=C(/C)C(=O)O[C@@H]1CC(C)(C)CC2C34OC(=O)[C@@]21CC[C@@]3(C)[C@]1(C)CCC2C(C)(C)C(=O)CC[C@]2(C)C1C[C@@H]4O (some centres undefined)
inactive: [1] 28.5% | [2] 26.2% | [3] 68.6% | [4] 95.3% | [5] 67.1% | [6] 87.8% | [8] 73.7% | [9] 78.3% | [10] 77% | [11] 46.8% | [18] 43.3% | [12] 70.9% | [13] 38.8% | [14] 66.7% | [15] 29.5% | [16] 73.1% | [17] 51.5%

Clc1nc(N2CCC[N+]3(CC2)CC[N+]2(CCCNCC2)CC3)nc(N2CCC[N+]3(CC2)CC[N+]2(CCCNCC2)CC3)n1 (centres undefined)
inactive: [1] 90.4% | [2] 99.8% | [3] 86% | [4] 113% | [5] 98.4% | [6] 76.2% | [8] 92.2% | [9] 98.3% | [10] 92.6% | [11] 95% | [18] 95.1% | [12] 90% | [13] 98.2% | [14] 91.3% | [15] 87% | [16] 97.9% | [17] 94.4%

FC(F)(F)c1cccc(-c2nnn(Cc3cc(-c4cccc(Cl)c4)no3)n2)c1
inactive: [1] 96.2% | [2] 102% | [3] 101% | [4] 101% | [5] 116% | [6] 98.8% | [7] 104% | [8] 114% | [9] 107% | [10] 108% | [11] 108% | [12] 105% | [13] 106% | [14] 99.1% | [15] 96.7% | [16] 103% | [17] 102%

Fc1ccc(/C=C/c2cc(/C=C/c3ccc(F)cc3)n(-c3cc(F)cc(F)c3)n2)cc1
inactive: [1] 87.5% | [2] 73.8% | [3] 112% | [4] 95.2% | [5] 107% | [6] 97.4% | [8] 108% | [9] 114% | [10] 101% | [11] 80.2% | [18] 97.6% | [12] 103% | [13] 104% | [14] 89% | [15] 84.5% | [16] 93.4% | [17] 105%
